# System: T1, TIE2
# T1 construct: gene TEK
# Settings: concentration: 1 μM, replicates: in singlicate; n = 1
# 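Note: KINOMEscan kinase panel screen.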
row,SMILES,%Inh
1,Cc1ccc(C)c(NC(=O)Nc2ccc(C)c(-c3ccc(C(=O)Nc4ccncc4)cc3)c2)c1 [GSK1398473],0%
2,CCNc1nccc(-c2c(-c3ccc(F)cc3)ncn2C2CCN(C)CC2)n1,0%
3,Cc1ccc(NC(=O)c2cccc(N3CCCCC3)c2)cc1-c1ccc(C(=O)NCC2CC2)cc1 [GSK1917008],0%
4,Cl.Cl.NCC(NC(=O)c1cc(-c2cccnc2)c(-c2ccnc3[nH]ccc23)s1)c1ccccc1 (stereo not shown) [GSK1323434],0%
5,COc1cccc(-c2nc(-c3ccccc3)[nH]c2-c2ccncc2)c1 [SB-610250],0%
6,Cn1cc(-c2cnc(N)c3c(-c4ccc5c(c4)CCN5C(=O)Cc4ccccc4)csc23)cn1 [GSK2593074],84%
7,CN(C)CCNS(=O)(=O)c1ccc(-c2ccnc3[nH]ccc23)cc1 [GSK977620],0%
8,O=C(Nc1n[nH]c2nc(-c3cccc(O)c3)ccc12)C1CC1 [SB-711805],21%
9,Nc1cccc(-c2ccc3c(N)n[nH]c3c2)c1 [GSK2193613],0%
10,Cl.O=C(Nc1ccc(Oc2ccc3[nH]c(NC(=O)c4ccco4)nc3c2)cc1)Nc1cc(C(F)(F)F)ccc1F [GW683134],99.8%
11,COc1cccc2c(-c3ccncc3)c(-c3ccc(F)cc3)nn12 [GW468513],0%
12,COc1cc(Nc2ccnc3cc(-c4ccncc4)ccc23)cc(OC)c1OC.Cl [GW494610],15%
13,O=C(O)C(F)(F)F.O=c1[nH]ccc2nc(N[C@@H]3CCNC3)nc(Nc3ccc4c(c3)S(=O)(=O)CC4)c12 [GSK2181306],0%
14,Cl.N#CCc1ccc(Nc2nccc(Nc3ccc(Oc4ccccc4)cc3)n2)cc1 [GW639905],9%
15,Cc1ccc(O)cc1Nc1ccnc2cc(-c3ccc(CN4CCCCC4)o3)ccc12 [GW557777],57%
16,Cl.Cl.NC(CNC(=O)c1cc(Br)c(-c2ccnc3[nH]ccc23)s1)c1ccccc1 (stereo not shown) [GSK1322949],6%
17,CN(c1ccc2c(c1)nc(NCc1ccccc1)n2C)c1ccnc(Nc2ccc(CS(C)(=O)=O)cc2)n1.Cl [GW811603],82%
18,Cc1ccc(O)cc1Nc1ccnc2ccc(C(C)(C)C)cc12 [GW856805],39%
19,COC(=O)Nc1nc2ccc(Oc3ccc(NC(=O)Nc4cc(C(F)(F)F)ccc4F)cc3)cc2[nH]1.Cl [GW654607],99.7%
20,Cn1cc(-c2ccc3c(c2)CCN3C(=O)Cc2cc(F)cc(C(F)(F)F)c2)c2c(N)ncnc21 [GSK2635225],52%
21,COc1cccc(CC(=O)N2CCc3cc(-c4cn(C)c5ncnc(N)c45)ccc32)c1 [GSK2608899],42%
22,N#Cc1cnc2cc(-c3cnc(CNCCN4CCOCC4)s3)ccc2c1Nc1ccc(Oc2ccccc2)cc1 [GW664114],6%
23,O=C(Nc1n[nH]c2cc(-c3cccs3)ccc12)C1CC1 [SB-731284],7%
24,CN(C)CCOc1ccc(-c2cc(-c3ccc(Cl)c(O)c3)c(-c3ccncc3)[nH]2)cc1.Cl.Cl [SB-684387],39%
25,Cc1cccc(Nc2nc(NCCN)ncc2C(N)=O)c1 [GSK1292139],0%
26,COC(=O)Nc1nc2cc(Oc3ccc(NC(=O)Nc4cccc(SC)c4)cc3)ccc2[nH]1.Cl [GW697999],93.2%
27,Nc1ncnc2scc(-c3ccc(NC(=O)Cc4cc(F)ccc4F)cc3)c12.O=C(O)C(F)(F)F [SB-731254-M],77%
28,CC(C)c1nc(-c2ccc(F)c(NS(=O)(=O)c3c(F)cccc3F)c2)c(-c2ccnc(Nc3ccc(N4CCOCC4)nc3)n2)s1 [GSK1804250],98.9%
29,NCCC(NC(=O)c1cc(Br)c(-c2ccnc3[nH]ccc23)s1)c1ccccc1.O=C(O)C(F)(F)F.O=C(O)C(F)(F)F (stereo not shown) [GSK1307810],0%
30,COc1ccc(NC(=O)c2ccoc2)cc1-c1ccc(C(=O)NCC2CC2)cc1 [GW810437],5%

# System: TLK1
# Settings: concentration: 1 μM, replicates: in singlicate; n = 1
row,SMILES,%Inh
1,CCn1c(-c2nonc2N)nc2c(-c3ccccc3)ncc(OCCCN)c21.O=C(O)C(F)(F)F.O=C(O)C(F)(F)F [GSK260205],1%
2,Cc1ccc(-c2ccc3occ(-c4ccc(S(C)=O)cc4)c3c2)nn1 (stereo not shown),0%
3,Cn1cc(-c2ccc3c(c2)CCN3C(=O)Cc2cc(F)cc(F)c2F)c2c(N)ncnc21 [GSK2634140],3%
4,COc1ccc(C)c(Nc2ccnc(Nc3ccc(-c4cnc[nH]4)cc3)n2)c1.Cl [GW784041],0%
5,c1ccc(Oc2ccc(Nc3ccnc4cc(-c5ccc(CN6CCCCC6)o5)ccc34)cc2)nc1 [GW567143],0%
6,CN(c1ccc(F)c(NC(=O)c2cccc(OC(C)(C)C#N)c2Cl)c1)c1ccc2nc(NC(=O)C3CC3)sc2n1,2%
7,COc1cc(Nc2nccc(N3CCC(NS(=O)(=O)c4ccc(NC(C)=O)cc4)CC3)n2)cc(OC)c1OC [GSK1379825],0%
8,Cc1ccc(C)c(NC(=O)Nc2ccc(C)c(-c3ccc(C(=O)Nc4ccncc4)cc3)c2)c1 [GSK1398473],0%
9,CCNc1nccc(-c2c(-c3ccc(F)cc3)ncn2C2CCN(C)CC2)n1,17%
10,Cc1ccc(NC(=O)c2cccc(N3CCCCC3)c2)cc1-c1ccc(C(=O)NCC2CC2)cc1 [GSK1917008],4%
11,Cl.Cl.NCC(NC(=O)c1cc(-c2cccnc2)c(-c2ccnc3[nH]ccc23)s1)c1ccccc1 (stereo not shown) [GSK1323434],14%
12,COc1cccc(-c2nc(-c3ccccc3)[nH]c2-c2ccncc2)c1 [SB-610250],0%
13,Cn1cc(-c2cnc(N)c3c(-c4ccc5c(c4)CCN5C(=O)Cc4ccccc4)csc23)cn1 [GSK2593074],31%
14,CN(C)CCNS(=O)(=O)c1ccc(-c2ccnc3[nH]ccc23)cc1 [GSK977620],7%
15,O=C(Nc1n[nH]c2nc(-c3cccc(O)c3)ccc12)C1CC1 [SB-711805],9%
16,Nc1cccc(-c2ccc3c(N)n[nH]c3c2)c1 [GSK2193613],3%
17,Cl.O=C(Nc1ccc(Oc2ccc3[nH]c(NC(=O)c4ccco4)nc3c2)cc1)Nc1cc(C(F)(F)F)ccc1F [GW683134],0%
18,COc1cccc2c(-c3ccncc3)c(-c3ccc(F)cc3)nn12 [GW468513],0%
19,COc1cc(Nc2ccnc3cc(-c4ccncc4)ccc23)cc(OC)c1OC.Cl [GW494610],0%

row,SMILES,%Inh
1,O=C(O)C(F)(F)F.O=c1[nH]ccc2nc(N[C@@H]3CCNC3)nc(Nc3ccc4c(c3)S(=O)(=O)CC4)c12 [GSK2181306],94.6%
2,Cl.N#CCc1ccc(Nc2nccc(Nc3ccc(Oc4ccccc4)cc3)n2)cc1 [GW639905],0%
3,Cc1ccc(O)cc1Nc1ccnc2cc(-c3ccc(CN4CCCCC4)o3)ccc12 [GW557777],23%
4,Cl.Cl.NC(CNC(=O)c1cc(Br)c(-c2ccnc3[nH]ccc23)s1)c1ccccc1 (stereo not shown) [GSK1322949],31%
5,CN(c1ccc2c(c1)nc(NCc1ccccc1)n2C)c1ccnc(Nc2ccc(CS(C)(=O)=O)cc2)n1.Cl [GW811603],0%
6,Cc1ccc(O)cc1Nc1ccnc2ccc(C(C)(C)C)cc12 [GW856805],0%
7,COC(=O)Nc1nc2ccc(Oc3ccc(NC(=O)Nc4cc(C(F)(F)F)ccc4F)cc3)cc2[nH]1.Cl [GW654607],7%
8,Cn1cc(-c2ccc3c(c2)CCN3C(=O)Cc2cc(F)cc(C(F)(F)F)c2)c2c(N)ncnc21 [GSK2635225],17%
9,COc1cccc(CC(=O)N2CCc3cc(-c4cn(C)c5ncnc(N)c45)ccc32)c1 [GSK2608899],15%
10,N#Cc1cnc2cc(-c3cnc(CNCCN4CCOCC4)s3)ccc2c1Nc1ccc(Oc2ccccc2)cc1 [GW664114],21%
11,O=C(Nc1n[nH]c2cc(-c3cccs3)ccc12)C1CC1 [SB-731284],0%
12,CN(C)CCOc1ccc(-c2cc(-c3ccc(Cl)c(O)c3)c(-c3ccncc3)[nH]2)cc1.Cl.Cl [SB-684387],16%
13,Cc1cccc(Nc2nc(NCCN)ncc2C(N)=O)c1 [GSK1292139],18%
14,COC(=O)Nc1nc2cc(Oc3ccc(NC(=O)Nc4cccc(SC)c4)cc3)ccc2[nH]1.Cl [GW697999],0%
15,Nc1ncnc2scc(-c3ccc(NC(=O)Cc4cc(F)ccc4F)cc3)c12.O=C(O)C(F)(F)F [SB-731254-M],11%
16,CC(C)c1nc(-c2ccc(F)c(NS(=O)(=O)c3c(F)cccc3F)c2)c(-c2ccnc(Nc3ccc(N4CCOCC4)nc3)n2)s1 [GSK1804250],19%
17,NCCC(NC(=O)c1cc(Br)c(-c2ccnc3[nH]ccc23)s1)c1ccccc1.O=C(O)C(F)(F)F.O=C(O)C(F)(F)F (stereo not shown) [GSK1307810],23%
18,COc1ccc(NC(=O)c2ccoc2)cc1-c1ccc(C(=O)NCC2CC2)cc1 [GW810437],2%
